# Source: PubChem BioAssay (EPA / NIEHS)
# Values joined by “and” are separate entries in the source; they are usually repeats but may differ in a detail not shown here. Equal entries are not always repeated. Results filed as inconclusive are left out. Some compounds were tested as several samples or in several runs, with calls that do not always agree. Active and inactive are the calls of the source. How the source made its calls, unless noted: active means hit-call score of the fitted dose curve at least 0.9, where 1 is the maximum; inactive means score below 0.9.
# What was measured:
# [1] = target: Oxysterols receptor LXR-alpha (Homo sapiens) (UniProt Q13133); test: ATG_LXRa_TRANS: Attagene TRANS-FACTORIAL HepG2 Assay for human Liver X Receptor alpha (LXRa) (AID 2282980; active means hit-call score of the fitted dose curve at least 0.9, where 1 is the maximum); conditions: HepG2 Attagene TRANS reporter, LXRa transactivation
# Chain of Oxysterols receptor LXR-alpha (Homo sapiens) (Q13133 whole entry, looked up, the tested form may be a part): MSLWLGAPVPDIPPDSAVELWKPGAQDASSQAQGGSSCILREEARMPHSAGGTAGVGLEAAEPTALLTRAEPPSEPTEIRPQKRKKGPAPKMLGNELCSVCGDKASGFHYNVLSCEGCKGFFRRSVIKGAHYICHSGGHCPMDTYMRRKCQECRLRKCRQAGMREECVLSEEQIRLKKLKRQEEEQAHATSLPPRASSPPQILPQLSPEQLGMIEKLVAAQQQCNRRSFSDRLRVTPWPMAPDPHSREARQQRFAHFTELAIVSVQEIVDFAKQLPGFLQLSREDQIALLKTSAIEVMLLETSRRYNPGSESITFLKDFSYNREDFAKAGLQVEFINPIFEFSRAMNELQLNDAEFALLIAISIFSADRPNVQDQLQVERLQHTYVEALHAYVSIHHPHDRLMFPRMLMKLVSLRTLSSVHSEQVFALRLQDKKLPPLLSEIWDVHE
# Method in brief: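 Transfect HepG2 with GAL4-UAS multiplex reporter constructs (TRANS format, chimeric receptor-GAL4); treat 24 h; extract RNA, reverse-transcribe, PCR-amplify, FAM-label, HpaI-digest; resolve fragments by capillary electrophoresis. Upward response vs DMSO.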
# [2] = BSK_3C_TissueFactor: BioMAP Diversity Plus: 3C Assay for Tissue Factor Biomarker Activity (AID 2282997); conditions: BioMAP 3C HUVEC, tissue factor biomarker readout; actives raise or lower the signal
# Method in brief: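 ELISA read-out of Tissue Factor levels on human umbilical vein endothelium collected 24 h after chemical dosing. Gain or loss of signal was fitted relative to DMSO.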
# [3] = BSK_4H_Eotaxin3: BioMAP Diversity Plus: 4H Assay for Eotaxin 3 Biomarker Activity (AID 2283000); conditions: primary human endothelial cells (HUVEC); actives raise or lower the signal;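 on outcome: CCL26 protein level quantified by ELISA in parallel with SRB cytotoxicity check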
# Method in brief: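 Chemicals were added to human umbilical vein endothelium cultures, and Eotaxin-3 was quantified by ELISA at 24 h. Values were derived by bidirectional fitting with DMSO serving as negative control and activity baseline.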
# [4] = read-out: Interleukin-1 alpha (IL1a), IL1A (gene 3552); test: BSK_BE3C_IL1a: BioMAP Diversity Plus: BE3C Assay for Interleukin-1 alpha (IL1a) Biomarker Activity (AID 2283016); conditions: primary human bronchial epithelial cells; actives raise or lower the signal
# Method in brief: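 Human primary bronchial epithelial cells, 24 h chemical exposure; IL-1a quantified by ELISA, fitted bidirectionally against DMSO. Cytotoxicity assessed in parallel by SRB total-protein staining at the time of measurement.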
# [5] = read-out: Monocyte Chemoattractant Protein-1 (MCP1), CCL2 (gene 6347); test: BSK_3C_MCP1: BioMAP Diversity Plus: 3C Assay for Monocyte Chemoattractant Protein-1 (MCP1) Biomarker Activity (AID 2283017); conditions: primary human endothelial cells (HUVEC); actives raise or lower the signal
# Method in brief: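 ELISA read-out of MCP-1 from human umbilical vein endothelial cell cultures harvested 24 h post-dosing. Gain or loss of signal was fitted relative to DMSO.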
# [6] = read-out: Interleukin-8 (IL8), CXCL8 (gene 3576); test: BSK_3C_IL8: BioMAP Diversity Plus: 3C Assay for Interleukin-8 (IL8) Biomarker Activity (AID 2283020); conditions: primary human endothelial cells (HUVEC); actives raise or lower the signal
# Method in brief: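 Primary human umbilical vein endothelial cells were dosed for 24 h. IL-8 was quantified by ELISA and fitted bidirectionally against DMSO. Cytotoxicity was assessed in parallel cultures by SRB staining at 560 nm.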
# [7] = read-out: Monokine induced gamma interferon (MIG), CXCL9 (gene 4283); test: BSK_3C_MIG: BioMAP Diversity Plus: 3C Assay for Monokine induced gamma interferon (MIG) Biomarker Activity (AID 2283021); conditions: primary human endothelial cells (HUVEC); actives raise or lower the signal;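 on AC50: MIG protein level measured by immunoassay in the treated endothelial cultures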
# Method in brief: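 HUVEC primary endothelial cultures dosed with chemical; MIG quantified by ELISA at 24 h. Data fitted bidirectionally against DMSO control, with parallel SRB total-protein staining for cytotoxicity.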
# [8] = BSK_3C_SRB: Viability Assessment in the BioMAP Diversity Plus: 3C Assay (AID 2283023); conditions: primary human endothelial cells (HUVEC);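 further: fitted both ways against DMSO so a hit may be signal rise or drop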
# Method in brief: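 Absorbance at 560 nm of sulforhodamine B-stained (0.1%) total protein served as a cytotoxicity readout in human umbilical vein endothelial cells, 24 h after chemical treatment. Signal was fitted bidirectionally relative to DMSO.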
# [9] = BSK_3C_Vis: BioMAP Diversity Plus: 3C Assay for Morphology Visualization (AID 2283025); conditions: primary human endothelial cells (HUVEC);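 further: fitted both ways so gain or loss versus DMSO counts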;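 on AC50: light microscopy image of cell morphology used as background control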
# Method in brief: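 Human umbilical vein endothelial cell morphology was inspected by light microscopy 24 h after chemical dosing; scored bidirectionally relative to DMSO.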
# [10] = read-out: Pselectin, SELP (gene 6403); test: BSK_4H_Pselectin: BioMAP Diversity Plus: 4H Assay for Pselectin Biomarker Activity (AID 2283026); conditions: primary human endothelial cells (HUVEC); actives raise or lower the signal
# Method in brief: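 Primary human umbilical vein endothelial cells were treated 24 h, and cell-surface P-selectin was then quantified by ELISA. Bidirectional fit versus DMSO; cytotoxicity checked in parallel cultures by SRB total-protein staining.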
# [11] = BSK_4H_SRB: Viability Assessment in the BioMAP Diversity Plus: 4H Assay (AID 2283027); conditions: primary human endothelial cells (HUVEC);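 further: cells exposed to compound for 24 h before staining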;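 on AC50: curves fitted both ways versus DMSO so AC50 may be loss or gain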
# Method in brief: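 Absorbance at 560 nm of SRB-stained total protein served as the viability read-out in confluent primary human umbilical vein endothelium 24 h after chemical treatment. Curves were fitted bidirectionally against DMSO as negative control.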
# [12] = read-out: Urokinase-type plasminogen activator receptor (uPAR), PLAUR (gene 5329); test: BSK_4H_uPAR: BioMAP Diversity Plus: 4H Assay for Urokinase-type plasminogen activator receptor (uPAR) Biomarker Activity (AID 2283030); conditions: primary human endothelial cells (HUVEC); actives raise or lower the signal
# Method in brief: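 Cell-surface uPAR ELISA signal, measured 24 h after dosing human umbilical vein endothelial cells, was analyzed with bidirectional fitting relative to DMSO. Parallel SRB staining of total protein tracked overt cytotoxicity.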
# [13] = read-out: Human Leukocyte Antigen - DR isotype (HLADR), HLA-DRA (gene 3122); test: BSK_BE3C_HLADR: BioMAP Diversity Plus: BE3C Assay for Human Leukocyte Antigen - DR isotype (HLADR) Biomarker Activity (AID 2283032); conditions: primary human bronchial epithelial cells; actives raise or lower the signal
# Method in brief: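 Human primary bronchial epithelial cells (BE3C system) exposed to compound for 24 hours; cell-surface HLA-DR measured by ELISA, fitted bidirectionally relative to DMSO. Total protein by SRB in parallel cultures tracked cytotoxicity.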
# [14] = target: Cytochrome P450 2C18 (Homo sapiens) (UniProt P33260); test: NVS_ADME_hCYP2C18: NovaScreen (NVS) CYP450-related Enzyme Activity (ADME) Assay for human CYP2C18 (AID 2283103)
# Chain of Cytochrome P450 2C18 (Homo sapiens) (P33260 whole entry, looked up): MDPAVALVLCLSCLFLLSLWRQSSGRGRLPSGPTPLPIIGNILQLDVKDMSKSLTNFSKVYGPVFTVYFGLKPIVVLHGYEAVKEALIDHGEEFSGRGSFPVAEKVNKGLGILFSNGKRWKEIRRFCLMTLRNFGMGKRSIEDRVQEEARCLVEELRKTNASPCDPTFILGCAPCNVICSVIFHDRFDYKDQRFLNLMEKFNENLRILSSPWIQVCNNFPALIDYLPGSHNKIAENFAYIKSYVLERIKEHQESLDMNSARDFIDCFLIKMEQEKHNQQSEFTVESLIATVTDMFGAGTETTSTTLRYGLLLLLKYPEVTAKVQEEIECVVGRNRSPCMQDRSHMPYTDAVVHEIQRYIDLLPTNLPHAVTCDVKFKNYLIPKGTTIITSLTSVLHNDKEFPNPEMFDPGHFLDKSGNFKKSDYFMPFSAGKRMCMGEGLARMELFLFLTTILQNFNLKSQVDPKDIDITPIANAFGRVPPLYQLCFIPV
# Method in brief: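 Cell-free recombinant human CYP2C18 with fluorogenic substrate; fluorescence intensity read 0.5 h after dosing. Single-point screen at 10 uM in duplicate, then concentration-response up to 20 uM; loss of signal fitted against acetonitrile baseline.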
# [15] = target: Estrogen receptor beta (Homo sapiens) (UniProt Q92731); test: OT_ER_ERbERb_1440: Odyssey Thera (OT) 24-hour HEK293T Protein-Complementation Assay for Estrogen Receptor-beta/-beta Homodimer (AID 2283380; active means hit-call score of the fitted dose curve at least 0.9, where 1 is the maximum;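 further: fluorescence gain from ER beta LBD homodimer complementation read by laser scanning cytometry; scored as signal increase over DMSO baseline for both agonists and antagonists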)
# Chain of Estrogen receptor beta (Homo sapiens) (Q92731 whole entry, looked up, the tested form may be a part): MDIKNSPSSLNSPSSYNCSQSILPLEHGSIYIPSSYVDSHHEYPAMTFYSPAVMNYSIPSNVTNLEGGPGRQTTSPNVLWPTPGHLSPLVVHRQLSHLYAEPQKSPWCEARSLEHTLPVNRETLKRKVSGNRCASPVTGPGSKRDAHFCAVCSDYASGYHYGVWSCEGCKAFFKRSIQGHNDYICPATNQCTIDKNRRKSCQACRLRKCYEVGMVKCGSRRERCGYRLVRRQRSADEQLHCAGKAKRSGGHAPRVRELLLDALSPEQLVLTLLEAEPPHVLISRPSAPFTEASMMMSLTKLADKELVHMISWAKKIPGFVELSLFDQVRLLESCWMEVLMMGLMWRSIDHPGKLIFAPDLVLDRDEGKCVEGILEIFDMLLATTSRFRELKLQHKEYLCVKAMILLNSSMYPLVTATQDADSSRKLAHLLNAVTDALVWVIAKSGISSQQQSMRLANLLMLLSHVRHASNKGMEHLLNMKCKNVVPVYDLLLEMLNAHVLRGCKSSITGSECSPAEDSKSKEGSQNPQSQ
# Method in brief: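 Fluorescence increase, nuclear for agonists or whole-cell for antagonists, relative to DMSO vehicle, quantified by laser scanning cytometer after fixation and Draq5 staining. Readout from 24 h treatment of HEK293T cells carrying complementation-paired ER beta LBD (aa 310-547).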
# [16] = ACEA_AR_antagonist_AUC_viability: ACEA Biosciences xCELLigence Real-Time Cell Analysis on Androgen Receptor Antagonism for Viability (AID 2283776; active means hit-call score of the fitted dose curve at least 0.9, where 1 is the maximum;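 further: 22Rv1 human prostate cancer cells growing on impedance electrode plates; area under impedance growth curve at 80 h after dosing as viability; hits lower the growth signal relative to DMSO meaning cytotoxicity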)
# Method in brief: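 Real-time electrical impedance tracks 22Rv1 proliferation after continuous compound exposure (top 100 uM final, 1:4 steps, 8 concentrations). The 80 h area-under-curve serves as the cytotoxicity readout relative to DMSO.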
# [17] = CCTE_Harrill_HTTr_Viability_MCF7: CCTE's 6-hour Cell Viability Assessment for the High-Throughput Transcriptomics (HTTr) Platform, in MCF-7 cells cultured in DMEM + 10% fetal bovine serum, Harrill Lab (AID 2284010)
# Method in brief: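 MCF-7 cells in DMEM + 10% FBS, 384-well, exposed 6 h to an eight-point dilution series. Membrane integrity scored by high-content imaging of propidium iodide exclusion; bidirectional fit versus DMSO.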
# [18] = target: human RAR-related Orphan Receptor beta (RORb), RORB (gene 6096) (UniProt Q92753); test: ATG_RORb_TRANS: Attagene TRANS-FACTORIAL HepG2 Assay for human RAR-related Orphan Receptor beta (RORb) (AID 2283010; active means hit-call score of the fitted dose curve at least 0.9, where 1 is the maximum)
# Chain of human RAR-related Orphan Receptor beta (RORb), RORB (gene 6096) (Q92753 whole entry, looked up, the tested form may be a part): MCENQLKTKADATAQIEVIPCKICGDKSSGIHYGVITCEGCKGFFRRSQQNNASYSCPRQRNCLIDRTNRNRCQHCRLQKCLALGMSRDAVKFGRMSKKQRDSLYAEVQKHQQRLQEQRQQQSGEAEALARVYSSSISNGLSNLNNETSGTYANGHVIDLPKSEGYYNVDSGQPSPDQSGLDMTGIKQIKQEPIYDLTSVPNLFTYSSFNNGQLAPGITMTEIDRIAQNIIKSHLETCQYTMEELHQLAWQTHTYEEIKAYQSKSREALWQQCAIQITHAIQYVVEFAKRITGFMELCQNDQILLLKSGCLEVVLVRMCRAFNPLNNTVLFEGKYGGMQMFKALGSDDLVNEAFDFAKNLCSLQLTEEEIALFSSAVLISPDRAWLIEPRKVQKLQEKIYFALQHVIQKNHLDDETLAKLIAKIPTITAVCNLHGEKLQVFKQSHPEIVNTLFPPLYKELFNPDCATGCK
# Method in brief: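 HepG2 cells transiently transfected with GAL4-UAS reporter units expressing chimeric NR-Gal4 protein; reporter mRNA measured 24 h after dosing by RT-PCR, 6-FAM labelling and capillary electrophoresis. Gain-of-signal fitted relative to DMSO baseline.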
# [19] = target: Bile acid receptor (Homo sapiens) (UniProt Q96RI1); test: ATG_FXR_TRANS: Attagene TRANS-FACTORIAL HepG2 Assay for Farnesoid X Receptor (FXR) (AID 2282979; active means hit-call score of the fitted dose curve at least 0.9, where 1 is the maximum;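 further: hits raise reporter mRNA above DMSO so AC50 marks FXR activation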); conditions: HepG2 Attagene TRANS FXR-GAL4 reporter transcription
# Chain of Bile acid receptor (Homo sapiens) (Q96RI1 whole entry, looked up, the tested form may be a part): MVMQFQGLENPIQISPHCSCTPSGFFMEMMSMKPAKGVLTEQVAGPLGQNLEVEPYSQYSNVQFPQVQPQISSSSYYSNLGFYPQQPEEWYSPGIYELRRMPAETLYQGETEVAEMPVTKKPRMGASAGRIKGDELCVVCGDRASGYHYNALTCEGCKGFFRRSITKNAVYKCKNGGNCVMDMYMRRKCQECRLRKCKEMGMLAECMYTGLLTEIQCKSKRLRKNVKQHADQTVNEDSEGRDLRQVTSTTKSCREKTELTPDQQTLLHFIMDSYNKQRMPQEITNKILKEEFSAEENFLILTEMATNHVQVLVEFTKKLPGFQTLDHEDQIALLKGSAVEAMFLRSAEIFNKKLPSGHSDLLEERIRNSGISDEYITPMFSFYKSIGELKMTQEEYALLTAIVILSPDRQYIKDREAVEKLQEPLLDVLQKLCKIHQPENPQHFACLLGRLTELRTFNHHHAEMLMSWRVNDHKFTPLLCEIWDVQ
# Method in brief: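 Transient transfection of HepG2 with multiplexed GAL4-UAS reporter units; exogenous FXR-GAL4 chimera. Dose 24 h → TriZol RNA → oligo(dT) RT → PCR, 6-FAM primer extension, HpaI cut → CE. Gain vs DMSO.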
# [20] = target: human CYP2J2, CYP2J2 (gene 1573) (UniProt P51589); test: NVS_ADME_hCYP2J2: NovaScreen (NVS) CYP450-related Enzyme Activity (ADME) Assay for human CYP2J2 (AID 2283106; active means hit-call score of the fitted dose curve at least 0.9, where 1 is the maximum)
# Chain of human CYP2J2, CYP2J2 (gene 1573) (P51589 whole entry, looked up): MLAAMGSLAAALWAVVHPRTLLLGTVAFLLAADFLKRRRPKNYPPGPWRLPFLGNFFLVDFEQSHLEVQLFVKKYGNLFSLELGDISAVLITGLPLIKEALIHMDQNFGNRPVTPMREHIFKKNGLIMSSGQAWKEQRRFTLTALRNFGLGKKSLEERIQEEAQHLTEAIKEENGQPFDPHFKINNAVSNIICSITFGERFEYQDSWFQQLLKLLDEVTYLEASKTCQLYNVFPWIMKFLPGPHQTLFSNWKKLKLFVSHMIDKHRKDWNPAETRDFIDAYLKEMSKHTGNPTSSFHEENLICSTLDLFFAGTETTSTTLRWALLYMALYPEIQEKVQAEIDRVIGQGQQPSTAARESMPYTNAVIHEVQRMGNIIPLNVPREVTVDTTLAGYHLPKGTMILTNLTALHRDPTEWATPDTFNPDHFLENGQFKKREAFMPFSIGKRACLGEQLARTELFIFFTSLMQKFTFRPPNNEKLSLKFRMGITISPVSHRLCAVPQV
# Method in brief: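 Cell-free assay of recombinant CYP2J2 with a fluorogenic substrate, read 1 h after dosing; loss of signal versus acetonitrile. Primary screen at 10 uM in duplicate, then concentration-response up to 20 uM for chemicals passing threshold (e.g., 30% inhibition).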
smiles,measurement,setting,value
COC(C)(C)CCC[C@H](C)C/C=C/C(C)=C/C(=O)OC(C)C,outcome,[1],inactive
same,AC50,[2],20 µM (active)
same,AC50,[3],29.4 µM (active)
same,AC50,[4],7.52 µM (active)
same,AC50,[5],36.9 µM (active)
same,outcome,[6],inactive
same,AC50,[7],39.2 µM (active)
same,AC50,[8],31.1 µM (active)
same,AC50,[9],37.4 µM (active)
same,AC50,[10],25.6 µM (active)
same,AC50,[11],32.4 µM (active)
same,AC50,[12],32.6 µM (active)
same,AC50,[13],18.5 µM (active)
[Cl-].[Cl-].[Cl-].[Yb+3],outcome,[1],inactive
CC(C)[C@@H](C(=O)O[C@@H](C#N)c1cccc(Oc2ccccc2)c1)c1ccc(Cl)cc1,outcome,[14],inactive
same,outcome,[15],inactive
same,AC50,[16],50 µM (active)
same,outcome,[16],inactive
O=[N+]([O-])c1ccc(Cl)cc1,outcome,[2],inactive
same,outcome,[3],inactive
same,outcome,[4],inactive
same,outcome,[5],inactive
same,outcome,[6],inactive
same,outcome,[7],inactive
same,outcome,[8],inactive
same,outcome,[9],inactive
same,outcome,[10],inactive
same,outcome,[11],inactive
same,outcome,[12],inactive
same,outcome,[13],inactive
same,outcome,[15],inactive
same,outcome,[17],inactive
O=S(=O)(O)OOS(=O)(=O)O,outcome,[15],inactive
same,outcome,[16],inactive
C[N+](C)(C)CC(=O)O,outcome,[1],inactive
same,outcome,[17],inactive
CCOC(=O)COc1ccc(Cl)cc1Cl,outcome,[17],inactive
C=CCc1ccc(OC(=O)Cc2ccccc2)c(OC)c1,outcome,[1],inactive
C[N+](C)=CCl,outcome,[18],inactive
CCOC(=O)N(C)N=O,outcome,[1],inactive
same,outcome,[17],inactive
O=c1c2ccccc2c(=O)c2c1cc(Cl)c1[nH]c3c([nH]c12)c(Cl)cc1c(=O)c2ccccc2c(=O)c13,outcome,[19],inactive
same,AC50,[2],15.8 µM (active)
same,AC50,[3],24.8 µM (active)
same,outcome,[18],inactive
same,outcome,[4],inactive
same,outcome,[5],inactive
same,outcome,[6],inactive
same,outcome,[7],inactive
same,outcome,[8],inactive
same,outcome,[9],inactive
same,outcome,[10],inactive
same,outcome,[11],inactive
same,outcome,[12],inactive
same,outcome,[13],inactive
CC1(C)C(=O)NC(=O)NC1=O,outcome,[18],inactive
CCCCCc1cc(O)cc(O)c1,outcome,[19],inactive
Nc1c(Cl)c(Cl)c(Cl)c(Cl)c1Cl,outcome,[1],inactive
C=CC(=O)OCCO,outcome,[18],inactive
same,outcome,[15],inactive
same,outcome,[16],inactive
CN1C[C@H](C(=O)N[C@]2(C)O[C@@]3(O)[C@@H]4CCCN4C(=O)[C@H](Cc4ccccc4)N3C2=O)C=C2c3cccc4[nH]cc(c34)C[C@H]21,outcome,[19],inactive
CCN(CC)CCOc1ccc(C(=C(Cl)c2ccccc2)c2ccccc2)cc1,AC50,[14],11.4 µM (active) and 4.62 µM (active)
same,AC50,[20],4.08 µM (active) and 7.21 µM (active)
same,outcome,[20],inactive
CCSC(=O)N(CC(C)C)CC(C)C,AC50,[20],1.4 µM (active)
N#CSCSc1nc2ccccc2s1,AC50,[14],2.72 µM (active)
same,AC50,[20],0.466 µM (active)
CCCCOCCOCCOCc1cc2c(cc1CCC)OCO2,AC50,[14],4.47 µM (active)
same,AC50,[20],0.116 µM (active)
O=c1c(-c2ccc(O)cc2)coc2cc(O)cc(O)c12,outcome,[14],inactive
same,AC50,[20],979 nM (active) and 1.06 µM (active) and 443 nM (active)
COC(=O)CSc1cc(N=c2sc(=O)n3n2CCCC3)c(F)cc1Cl,outcome,[14],inactive
CC(C)(c1ccc(O)cc1)c1ccc(O)cc1,AC50,[14],6.12 µM (active) and 7.43 µM (active)
same,AC50,[20],4.93 µM (active)
Cc1nn(C)c(Oc2ccccc2)c1C=NOCc1ccc(C(=O)OC(C)(C)C)cc1,outcome,[14],inactive
same,AC50,[20],5.24 µM (active)
